PubChem BioAssay AID504652 (National Center for Advancing Translational Sciences (NCATS), 2011)
About 11,000 (3.1%) of roughly 360,000 compounds were called active. Rule as the data show it: active = activity change below about -30%; inactive = the rest. This excerpt belongs to a sample that is enriched for actives.

Biological target: D(1A) dopamine receptor (Homo sapiens) (UniProt P21728)
Assay: Antagonist of Human D 1 Dopamine Receptor: qHTS
Settings: HEK293 TREx D1 cells, calcium flux, dopamine EC80; at 10 µM; active compounds read low
Text: Dopamine receptors (DARs) are involved in the etiology and/or therapy of a number of neuropsychiatric and endocrine disorders. For instance, all receptor-based antiparkinsonian drugs work via stimulating the […] DAR subtype whereas all FDA-approved antipsychotic agents are antagonists of this receptor. […] There are three different types of allosteric modulators that we are seeking, two of which will stimulate or augment receptor signaling, allosteric agonists and potentiators, while the third, allosteric antagonists, will attenuate receptor signaling. The present primary screening assay measures compound antagonism after an EC80 addition of dopamine by tracking calcium flux in a […], inducible Hek293 Trex D1 cell line. NIH Chemical Genomics Center [NCGC] NIH Molecular Libraries Probe Centers Network [MLPCN] MLPCN Grant: NS064831-01 Assay Submitter (PI): David Sibley
Freshly passaged cells are plated in 1536 well black, clear bottom plates at a density of 4000 cells/well in 3 ul of complete media containing 1x tetracycline inducer. After an overnight incubation at 30 C in 5% CO2, cells are loaded with 2 ul of the no wash Calcium Assay Kit (ABD Bioquest) and incubated at room temperature for 30 to 90 minutes. Agonist read: A 10 cycle (1 second/cycle) baseline measurement is taken and then the FDSS online 1536 pintool delivers 23 nl of compound library (as well as dopamine controls) to the plate. The plate is measured for kinetically at 1 cycle/sec for 180 seconds. Following the 180 second read, 1 ul of an EC80 (negative modulation assay) is delivered by an onboard pipette head. Measurements are taken kinetically for an additional 180 seconds.
% is scaled to controls: 0 for no effect and ±100 for the full control effect.

Chain of D(1A) dopamine receptor (Homo sapiens) (P21728 whole entry, looked up): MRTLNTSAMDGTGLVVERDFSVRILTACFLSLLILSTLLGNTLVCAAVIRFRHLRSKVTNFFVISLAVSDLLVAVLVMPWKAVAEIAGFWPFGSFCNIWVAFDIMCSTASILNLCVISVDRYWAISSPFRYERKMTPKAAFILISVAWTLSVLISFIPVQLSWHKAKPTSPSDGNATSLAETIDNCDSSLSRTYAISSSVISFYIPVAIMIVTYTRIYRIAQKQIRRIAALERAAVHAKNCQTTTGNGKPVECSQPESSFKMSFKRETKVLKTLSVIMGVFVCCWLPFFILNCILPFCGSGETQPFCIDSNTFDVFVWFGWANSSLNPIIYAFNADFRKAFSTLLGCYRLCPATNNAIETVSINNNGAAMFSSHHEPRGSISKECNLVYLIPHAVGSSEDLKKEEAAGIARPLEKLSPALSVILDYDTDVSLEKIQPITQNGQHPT

Structure (SMILES)	activity change, negative = inhibition
CCOc1ccccc1NC(=O)C1CCCN(S(=O)(=O)c2cn(C)cn2)C1 (stereo not given)	-15.7% (inactive)
CCN(c1ncnc2c1cnn2-c1ccc(C)cc1)C1CCCCC1	13.5% (inactive)
CCCCCOc1ccc(CSC2=NCCN2)cc1[N+](=O)[O-]	-42.1% (active)
CCc1ccc(NC(=O)N2CCN(C(=O)c3nsc4ccccc34)CC2)cc1	-22.5% (inactive)
COc1ccc(N2CCN(C(=O)c3c(C)oc4nc(C)nc(N5CCCC5)c34)CC2)cc1	-1.85% (inactive)
Cc1ccccc1CNC(=O)CSc1nnc(C)c2c(C)n(-c3ccccc3)nc12	-8.46% (inactive)
COc1ccc(CN2CCCC(N3CCc4ccccc4C3)C2)c(O)c1 (stereo not given)	-0.568% (inactive)
COc1ccc(NC(=O)CSc2nccn2Cc2ccc3c(c2)OCO3)cc1	6.87% (inactive)
CCC1(C)CC(=O)c2c(ccc3oc(C(=O)Nc4ccc(C(C)=O)cc4)c(C)c23)O1 (stereo not given)	-2.38% (inactive)
COc1ccc(S(=O)(=O)Nc2cccc3cccnc23)c(N)c1	8.2% (inactive)
COc1ccc(S(=O)(=O)N2CCC(C(=O)OCC(=O)c3ccccc3)CC2)cc1[N+](=O)[O-]	-3.94% (inactive)
O=C(NCCCN1CCOCC1)c1ccccc1NS(=O)(=O)c1ccc(F)cc1	-51.4% (active)
Cc1cccc(NC(=O)CSc2nnc(CNC(=O)c3cccc(C)c3)n2-c2ccccc2)c1	-12.8% (inactive)
CN1CCN(CCC(=O)N/N=C/C=C2\N(C)c3ccccc3C2(C)C)CC1	-8.35% (inactive)
O=C(NC1CCN(Cc2ccccc2)CC1)c1ccc(Oc2cc(Cl)cc(Cl)c2)o1	-10.1% (inactive)
Cc1ccc(S(=O)(=O)c2nnn3c2nc(N2CCN(c4ccccc4F)CC2)c2cc(Cl)ccc23)cc1C	-0.0376% (inactive)
Cc1ccccc1CN1CCC(CNC(=O)c2cc3ccc4cccnc4c3[nH]2)CC1	-3.23% (inactive)
Cc1[nH]n(C)c(=O)c1C(=O)c1c(-c2c(Cl)cccc2Cl)noc1C	-9.05% (inactive)
Cc1nn(C)cc1CNC(=O)Nc1ccc(Cl)cc1	5.45% (inactive)
CCCCN(C)S(=O)(=O)c1ccc(C(=O)Nc2sc3c(c2C(N)=O)CC(C)(C)NC3(C)C)cc1	18.5% (inactive)
Cc1nn(-c2ccccc2)c(C)c1NC(=O)CCl	-2.92% (inactive)
CC1CCCN(c2csc3ccc(F)cc3c2=O)C1 (stereo not given)	-8.32% (inactive)
CCOc1ccccc1N(CC)C(=O)Nc1cn(C)c(=O)c2ccccc12	-33.9% (active)

Structure (SMILES)	activity change, negative = inhibition
CCOc1ccc(NC(=O)N(CCC(C)C)C(C)c2ccco2)cc1 (stereo not given)	-66.3% (active)
CCc1ccccc1N1CC(c2nc3ccccc3n2CCCCOc2ccccc2)CC1=O (stereo not given)	-13.7% (inactive)
COc1ccc(N2C(=O)CS(=O)(=O)C23C(=O)N(Cc2ccc(C)cc2)c2ccccc23)cc1Cl (stereo not given)	-16% (inactive)
CCCCN1CC(c2nc3ccccc3n2CCCCOc2ccc(C)cc2C)CC1=O (stereo not given)	-5.31% (inactive)
CC1CCCN(c2nc3c(S(=O)(=O)c4ccc(C(C)C)cc4)nnn3c3ccsc23)C1 (stereo not given)	-10.6% (inactive)
Cc1ccc2c(=O)c(C(=O)c3ccc(Cl)cc3)cn(CC(=O)NC3CCCCC3)c2n1	-2.17% (inactive)
C#CCOCCOCCOCCNc1nc(N2CCN(C(=O)[C@H](C(C)C)n3cc(CCO)nn3)CC2)nc(N2CCN(C(=O)[C@H](C(C)C)n3cc(CCO)nn3)CC2)n1	7.62% (inactive)
O=C(CSc1nccn1Cc1ccc(F)cc1)NCc1ccccc1	9.06% (inactive)
COCC(C)NS(=O)(=O)c1ccc(N2CCCCS2(=O)=O)cc1 (stereo not given)	-32.2% (active)
CN1CCN(C(=O)/C(=C\c2ccc3c(c2)OCO3)NC(=O)c2cccs2)CC1	-1.26% (inactive)
COc1ccccc1NC(=O)c1sc2nc(C)c(C(=O)Nc3ccc(Cl)cc3)c(-c3ccc(Br)cc3)c2c1N	-7.07% (inactive)
COc1cc([N+](=O)[O-])cc([N+](=O)[O-])c1NC(=O)N1CCOCC1	-32.7% (active)
CC(C)(C)c1cc(C(=O)NN)n(Cc2ccc(Cl)cc2Cl)n1	-27.8% (inactive)
COc1ccc(C)cc1NC(=O)CSc1ccc(Cl)cc1	3.7% (inactive)
O=C(Nc1ccc(S(=O)(=O)NCC2CCCO2)cc1)c1ccc(F)cc1 (stereo not given)	-29.6% (inactive)
CC(NC(=O)c1cc(Sc2ccc(F)cc2F)nc2ccccc12)c1ccccc1 (stereo not given)	-44.9% (active)
O=C(CSc1nc2nccnc2c(=O)n1CCc1c[nH]c2ccccc12)Nc1ccccc1F	-39.8% (active)
Cc1nn(-c2ccccc2)c(C)c1NC(=O)COC(=O)c1cc(Cl)ccc1O	-7% (inactive)
CC(C)CNS(=O)(=O)c1ccc(CCC(=O)NCc2ccc(Cl)cc2)cc1	3.95% (inactive)
COc1ccc(C(=O)Nc2ccc(-n3nncc3-c3ccccc3)cc2)cc1OC	-8.31% (inactive)
CC(=O)Oc1ccccc1C(=O)Nc1ncc([N+](=O)[O-])s1	-33.9% (active)
CCOC(=O)CSc1nnc(NC(=O)c2cccc(S(=O)(=O)N3CCCCC3)c2)s1	-31.1% (active)
COc1ccc(NC(=O)CSc2nc3ccccc3[nH]2)cc1	7.52% (inactive)

Structure (SMILES)	activity change, negative = inhibition
Cc1nn(C(C)C(=O)Nc2ccc(C(C)C)cc2)c(=O)c2c1sc1ccccc12 (stereo not given)	-14.9% (inactive)
O=C1C=C(c2cccc(Cl)c2)C[C@@H](c2ccc(F)cc2)C1	-32% (active)
CN(C)c1ccc(-n2cccc2/C=N/n2cnnc2)cc1	10% (inactive)
COc1cccc(N2CCN(C(=O)C3CCCN(S(=O)(=O)c4cnc[nH]4)C3)CC2)c1 (stereo not given)	-10% (inactive)
CC(=O)N1CCN(CC(=O)Nc2ccc(C)c(F)c2)CC1	1.94% (inactive)
COc1ccc(S(=O)(=O)c2c(Nc3ccc(C)cc3)sc(C(=O)c3ccc(C)cc3)c2N)cc1	-13.4% (inactive)
Cc1oc2c(c1C(=O)Nc1ccc(F)c(F)c1)C1=NCCN1C=N2	-2.12% (inactive)
COc1cccc(/C=C2\Sc3ccc(C(=O)NCC4CCCO4)cc3N(C)C2=O)c1 (stereo not given)	-38% (active)
O=C(CSc1nnc(-c2c[nH]c3ccccc23)n1-c1ccc(F)cc1)NCc1ccco1	3.17% (inactive)
O=C(Cn1c(-c2cccs2)cc2ccccc21)NCCc1ccc(Cl)cc1	-2.26% (inactive)
Cc1cc(C)cc(NC(=O)CSc2oc(-c3ccccc3)nc2S(=O)(=O)c2ccc(Cl)cc2)c1	-12.1% (inactive)
Cc1cccc(CCNC(=O)c2ccc3c(c2)nc2n3CCC(C)C2)c1 (stereo not given)	2.06% (inactive)
O=C1C(F)N([S+](=O)([O-])c2ccc3c(c2)OCCO3)CCN1[S+](=O)([O-])c1c(F)cccc1F (stereo not given)	-5.38% (inactive)
Cc1nc2nc(SCC(=O)NC3CCC(C)CC3)nn2c(C)c1Cc1ccccc1Cl (stereo not given)	-18.6% (inactive)
Cc1ccc(NS(=O)(=O)c2ccc(C(C)(C)C)cc2)cn1	-7.23% (inactive)
Cc1cc(F)ccc1NS(=O)(=O)c1ccc(-n2cccn2)cc1	-14% (inactive)
Cc1cc(C(F)(F)F)c(C#N)c(SCC(=O)NC2CC2)n1	-10.9% (inactive)
Cc1ccc(NC(=O)OCCNC(=O)c2ccncc2)cc1	-26.6% (inactive)
COc1cc(COCC(O)CN2CCN(Cc3ccc4c(c3)OCO4)CC2)cc(OC)c1OC (stereo not given)	-31.1% (active)
CCOC(=O)c1cc2c(=O)n3ccccc3nc2n(CC2CCCO2)c1=NC(=O)c1ccccc1Br (stereo not given)	4.67% (inactive)
CCc1nn(CC(=O)NCC(C)c2ccccc2)c(=O)c2cc3occc3n12 (stereo not given)	-32.7% (active)
Cc1cccc2c1-c1sc(C(=O)NCCCN3CCc4ccccc4C3)cc1CO2	-31.8% (active)
Cc1cc(O)c(C(c2ccccc2)N2CCN(c3ccccc3F)CC2)c(=O)n1Cc1ccco1 (stereo not given)	-28.1% (inactive)

Structure (SMILES)	activity change, negative = inhibition
O=C(c1cc(COc2ccc(F)c(F)c2)on1)N1CCOCC1	-16.4% (inactive)
CCCS(=O)(=O)N1CCCC(C(=O)NCc2ccco2)C1 (stereo not given)	6.64% (inactive)
COc1ccc(N2CCN(c3cc(C)nc4nncn34)CC2)cc1	-2.83% (inactive)
Cc1ccc2oc3c(c(=O)c2c1)C(c1ccc(O)cc1)N(Cc1ccc2c(c1)OCO2)C3=O (stereo not given)	0.447% (inactive)
O=C(CSc1nnc(-c2cccnc2)n1Cc1ccco1)c1ccc(Cl)c(Cl)c1	18.2% (inactive)
Cc1cccc(N2CCN(S(=O)(=O)c3ccc4[nH]c5c(c4c3)CCCCC5)CC2)c1C	0.754% (inactive)
CCCSc1nc2[nH]ncc2c(=O)[nH]1	-32.5% (active)
Cc1cccc(CC(=O)Nc2c3c(nn2-c2cccc(Cl)c2)CS(=O)C3)c1 (stereo not given)	-0.884% (inactive)
O=C(COc1ccccc1F)NNC(=O)c1ccc(N2CCCCC2)c([N+](=O)[O-])c1	-3.15% (inactive)
COc1ccc(Cn2c(=O)c3oc4ccccc4c3n(CC(=O)Nc3ccc(F)cc3F)c2=O)cc1	-7.86% (inactive)
CN1c2ccc(Cl)cc2-c2nc(SCC(=O)Nc3cc(F)ccc3F)ncc2S1(=O)=O	24.7% (inactive)
CCOC(=O)C1CCCN(C(=O)Cn2ncc3c(C)n(Cc4ccc(F)cc4)c(C)c3c2=O)C1 (stereo not given)	-36.8% (active)
Cc1ccc2nc(COc3ccc(N(C)S(=O)(=O)c4ccccc4)cc3)cc(=O)n2c1	-32.1% (active)
COCCNC(=O)c1ccc(S(=O)(=O)c2ccc(Cl)cc2)c(NC(C)=O)c1	-3.29% (inactive)
COc1ccc(C2=NC(c3ccncc3)=Nc3ccc(Br)cc3N2)cc1	-11.7% (inactive)
COc1cc2ccccc2cc1C(=O)Nc1ccc(S(=O)(=O)Nc2cc(C)on2)cc1	7.39% (inactive)
Cc1nc(N2CCN(c3ccccn3)CC2)c2c(C)c(C(=O)Nc3ccc(F)cc3)sc2n1	1.11% (inactive)
Cc1cccc(NC(=O)c2ccc3nc(C(C)C)oc3c2)c1C	9.09% (inactive)
COc1ccc(C2N=C(N)N=C(N)N2c2ccccc2)cc1OC (stereo not given)	-44.6% (active)
COc1ccc(OCc2ccc(-c3nc(C#N)c(N4CCN(c5ccccc5)CC4)o3)o2)cc1	-27.6% (inactive)
COc1ccc2c(c1)c(=O)c(S(=O)(=O)c1ccc(F)cc1)cn2CC(=O)Nc1ccc(C)cc1C	-20% (inactive)
